According to PMC5540273 (PLoS ONE, 2017):

Legend:
Conditions in all cases: concentration: 1 μM,replicates: in singlicate; n = 1
[1] = system: PRKD3
[2] = system: PRKG1
[3] = system: PRKG2
[4] = system: T1, PRKR
T1 construct: gene EIF2AK2

[5] = system: PRKX
[6] = system: PRP4
[7] = system: T2, PYK2
T2 construct: gene PTK2B

[8] = system: QSK
[9] = system: RAF1
[10] = system: RET
[11] = system: RIOK1
[12] = system: RIOK2
[13] = system: RIOK3
[14] = system: RIPK1
[15] = system: RIPK2
[16] = system: RIPK4
[17] = system: RIPK5
[18] = system: ROCK1
[19] = system: ROCK2
[20] = system: ROS1
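Also: KINOMEscan kinase panel screen.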

| Structure (SMILES) | %Inh [1] | %Inh [2] | %Inh [3] | %Inh [4] | %Inh [5] | %Inh [6] | %Inh [7] | %Inh [8] | %Inh [9] | %Inh [10] | %Inh [11] | %Inh [12] | %Inh [13] | %Inh [14] | %Inh [15] | %Inh [16] | %Inh [17] | %Inh [18] | %Inh [19] | %Inh [20] |
| --- | --- | --- | --- | --- | --- | --- | --- | --- | --- | --- | --- | --- | --- | --- | --- | --- | --- | --- | --- | --- |
| C[C@@H]1CCN(C(=O)N2CCCC2)C[C@@H]1N(C)c1ncnc2[nH]ccc12 | 26% | 29% | 13% | 0% | 0% | 0% | 0% | 0% | 10% | 41% | 0% | 0% | 2% | 0% | 0% | 13% | 24% | 43% | 67% | 23% |
| O=C(Nc1cccc(Oc2ccc3nccn3n2)c1)Nc1cccc(C(F)(F)F)c1 | 20% | 6% | 0% | 0% | 0% | 11% | 3% | 14% | 90% | 86% | 0% | 0% | 0% | 5% | 12% | 0% | 0% | 3% | 0% | 0% |
| CC(=O)c1c(-c2ccncc2)[nH]c(-c2ccncc2)c1C [GW493036] | 100% | 75% | 73% | 0% | 0% | 22% | 0% | 0% | 41% | 26% | 17% | 14% | 0% | 0% | 14% | 0% | 0% | 46% | 27% | 0% |
| CCn1c(-c2nonc2N)nc2cncc(Br)c21 [SB-738004] | 0% | 0% | 92.1% | 36% | 0% | 27% | 0% | 0% | 10% | 26% | 19% | 3% | 17% | 27% | 11% | 58% | 1% | 99.7% | 99.6% | 7% |
